Reference: PubChem BioAssay (NCI)
About 79,000 compounds went through this panel and 15% of them were active in at least one assay; those are over-represented in the sample as a whole. Calls of active or inactive are those of the source. No stated cut-off is given here; in the data, active means growth inhibition above about 70%; inactive means the rest.

How the values were obtained:
[1] = NCI Yeast Anticancer Drug Screen. Data for the rad52 strain (AID 147);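 further: 0% = growth of vehicle-treated control cultures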; conditions: S. cerevisiae rad52 mutant growth inhibition, active compounds read high
Method in brief: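 Screen used a yeast mutant impaired in DNA repair. After compound exposure, growth was measured. Values reflect inhibition compared with vehicle-treated cells.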

[2] = NCI Yeast Anticancer Drug Screen. Data for the wt1 strain (AID 149);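 further: 0% = growth of vehicle-treated wt1 cultures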; conditions: S. cerevisiae wt1 strain (SPY 50644) growth inhibition, active compounds read high
Method in brief: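 wt1 strain grown with compound or vehicle; inhibition taken from the growth difference.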

[3] = NCI Yeast Anticancer Drug Screen. Data for the rad50EPP+ strain (AID 151);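 further: 0% = growth of vehicle-treated control cultures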; conditions: S. cerevisiae rad50 mutant strain, active compounds read high
Method in brief: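 Exposing the rad50EPP+ strain to each compound, growth was compared with vehicle-only cultures to give inhibition.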

[4] = NCI Yeast Anticancer Drug Screen. Data for the mgt1 strain (AID 153); conditions: S. cerevisiae mgt1 mutant growth inhibition, active compounds read high
Method in brief: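 Genetically defined yeast (mgt1) treated with compound; inhibition of growth expressed against vehicle-treated controls.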

[5] = NCI Yeast Anticancer Drug Screen. Data for the rad50 strain (AID 155);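 further: 0% = growth of vehicle-only cultures of the same strain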; conditions: S. cerevisiae rad50 strain growth inhibition, active compounds read high
Method in brief: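 DNA repair mutant yeast, compound exposure, growth read-out; inhibition is taken relative to vehicle.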

[6] = NCI Yeast Anticancer Drug Screen. Data for the mec2-1 strain (AID 157); conditions: S. cerevisiae mec2-1 strain, active compounds read high
Method in brief: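 Readout is yeast growth inhibition, normalised to vehicle-treated controls, in the mec2-1 strain exposed to compound.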

[7] = NCI Yeast Anticancer Drug Screen. Data for the rad14 strain (AID 159);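 further: 0% = growth of vehicle-treated control cultures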; conditions: S. cerevisiae rad14 strain growth inhibition, active compounds read high
Method in brief: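 DNA repair-defective yeast, compound-exposed; % growth inhibition derived by comparison with vehicle-treated controls.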

[8] = NCI Yeast Anticancer Drug Screen. Data for the sgs1 mgt1 strain (AID 161);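 further: 0% = growth of cultures given vehicle only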; conditions: S. cerevisiae sgs1 mgt1 strain, active compounds read high
Method in brief: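 Growth of a repair-deficient yeast mutant was monitored after compound treatment and expressed as inhibition relative to vehicle-treated cultures.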

[9] = NCI Yeast Anticancer Drug Screen. Data for the CLN2oe strain (AID 163);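 further: 0% = growth of vehicle-only control cultures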; conditions: S. cerevisiae CLN2oe strain, active compounds read high
Method in brief: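 Values reflect how much compound exposure reduced yeast growth, referenced to vehicle-exposed cells. Assay organism is a strain with a defined genetic change affecting cell-cycle control.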

[10] = NCI Yeast Anticancer Drug Screen. Data for the cln2 rad14 strain (AID 165);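 further: 0% = growth equal to vehicle treated cultures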; conditions: S. cerevisiae cln2 rad14 strain, active compounds read high
Method in brief: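 Relative to vehicle controls, growth inhibition of compound-treated cln2 rad14 yeast was recorded.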

[11] = NCI Yeast Anticancer Drug Screen. Data for the bub3 strain (AID 167); conditions: S. cerevisiae bub3 mutant strain, active compounds read high
Method in brief: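 In this screen, a yeast mutant lacking normal mitotic checkpoint function is challenged with compound. Relative growth versus vehicle gives the inhibition value.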

[12] = NCI Yeast Anticancer Drug Screen. Data for the wt2 strain (AID 169);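 further: 0% = growth of vehicle-treated yeast cultures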; conditions: S. cerevisiae wt2 strain growth inhibition, active compounds read high
Method in brief: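 Values express reduction in yeast growth under compound treatment, referenced to vehicle-treated cells.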

[13] = NCI Yeast Anticancer Drug Screen. Data for the mlh1 strain (AID 171);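 further: 0% = growth of vehicle-treated control cultures of the same strain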; conditions: S. cerevisiae mlh1 strain growth inhibition, active compounds read high
Method in brief: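 Steps: expose the defined-mutant yeast strain to compound; expose a parallel culture to vehicle; measure growth; express compound effect as inhibition relative to the vehicle culture.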

[14] = NCI Yeast Anticancer Drug Screen. Data for the sgs1 strain (AID 173);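 further: 0% = growth of vehicle-only control cultures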; conditions: S. cerevisiae sgs1 mutant, active compounds read high
Method in brief: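 Treat defined-mutant yeast with compound; measure growth; calculate inhibition relative to vehicle-treated cells.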

[15] = NCI Yeast Anticancer Drug Screen. Data for the mlh1 rad18 strain (AID 175); conditions: S. cerevisiae mlh1 rad18 strain growth inhibition, active compounds read high
Method in brief: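 Test agents were incubated with a yeast strain of defined genotype (DNA damage repair defect). Inhibition of growth was derived by comparison with vehicle-exposed cultures.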

[16] = at 5.0 µM (retest, dose inferred, filed as 0.5)
[17] = at 50.0 µM (retest, dose inferred, filed as 5.0)

Measured: growth inhibition

CCC(C(=O)O)C1=C(c2ccccc2)CCc2ccccc21 (stereo not drawn)
active: [1]; at 11.0 µM 97% | [1]; at 33.0 µM 99% | [1]; at 100.0 µM 98% | [2]; at 11.0 µM 97% | [2]; at 33.0 µM 99% | [2]; at 100.0 µM 94% | [4]; at 11.0 µM 90% | [4]; at 33.0 µM 99% | [4]; at 100.0 µM 80% | [5]; at 11.0 µM 97% | [5]; at 33.0 µM 99% | [5]; [17] 98% | [5]; at 50.0 µM 99.5% | [5]; at 100.0 µM 91% | [6]; at 11.0 µM 95% | [6]; at 33.0 µM 99% | [6]; [17] 99% | [6]; at 50.0 µM 99.5% | [6]; at 100.0 µM 98% | [7]; at 11.0 µM 96% | [7]; at 33.0 µM 99% | [7]; at 100.0 µM 90% | [8]; [17] 99% | [8]; at 50.0 µM 99.5% | [9]; at 11.0 µM 96% | [9]; at 33.0 µM 99% | [9]; at 100.0 µM 92% | [10]; [17] 98% | [10]; at 50.0 µM 98.8% | [11]; at 11.0 µM 93% | [11]; at 33.0 µM 99% | [11]; [17] 97% | [11]; at 50.0 µM 99% | [11]; at 100.0 µM 94% | [12]; at 11.0 µM 96% | [12]; at 33.0 µM 98% | [12]; at 100.0 µM 99% | [13]; at 11.0 µM 96% | [13]; at 33.0 µM 99% | [13]; at 100.0 µM 93% | [14]; at 11.0 µM 97% | [14]; at 33.0 µM 99% | [14]; at 100.0 µM 99% | [15]; [17] 99% | [15]; at 50.0 µM 99.5%
inactive: [1]; at 1.2 µM 10% | [1]; at 3.7 µM 29% | [2]; at 1.2 µM 4% | [2]; at 3.7 µM 20% | [3]; at 1.2 µM 0% | [3]; at 3.7 µM 2% | [3]; at 11.0 µM 7% | [3]; at 33.0 µM 26% | [3]; at 100.0 µM 44% | [4]; at 1.2 µM 7% | [4]; at 3.7 µM 12% | [5]; at 1.2 µM 10% | [5]; at 3.7 µM 30% | [5]; [16] 23% | [6]; at 1.2 µM 9% | [6]; at 3.7 µM 28% | [6]; [16] 11% | [7]; at 1.2 µM 12% | [7]; at 3.7 µM 19% | [8]; [16] 6% | [9]; at 1.2 µM 14% | [9]; at 3.7 µM 23% | [10]; [16] 6% | [11]; at 1.2 µM 6% | [11]; at 3.7 µM 13% | [11]; [16] -2% | [12]; at 1.2 µM 6% | [12]; at 3.7 µM 14% | [13]; at 1.2 µM 9% | [13]; at 3.7 µM 20% | [14]; at 1.2 µM 7% | [14]; at 3.7 µM 24% | [15]; [16] 52%
